Measured values from PubChem BioAssay (NCI).
About 79,000 compounds went through this panel and 15% of them were active in at least one assay; those are over-represented in the sample as a whole. A number with no mark means an inactive call. The source made the active and inactive calls. No stated cut-off is given here; in the data, active means growth inhibition above about 70%; inactive means the rest.

Experiment: NCI Yeast Anticancer Drug Screen. Data for the bub3 strain (AID 167)
Details: S. cerevisiae bub3 mutant strain, at 50.0 µM, active compounds read high
In short: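 Compounds were applied to a genetically altered yeast strain carrying a cell-cycle control defect. Growth inhibition was scored against vehicle-treated controls.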

Row | SMILES | growth inhibition [%]
1 | Clc1ccc(C2N3CCCCC3[C@@H]3c4[nH]c5ccccc5c4CCN23)cc1 (stereo not given in full) | 0.3
2 | O=C(Nc1nccs1)c1cc(C2=CC=CC([N+](=O)[O-])C=C2)nc(=S)[nH]1 (stereo not given) | -8.65
3 | C=CCOC(=O)C1CCCCC1C(=O)OCC=C (stereo not given) | 21.6
4 | C1=Nc2ccccc2/C1=C/c1ccc2c(c1)OCO2 | 8.85
5 | CCn1c(=O)c(C(=O)O)c(Cl)c2cc3c(cc21)OCO3 | 6.15
6 | Cn1c(=O)c2c(nc(Br)n2CC(=O)CF)n(C)c1=O | 8
7 | Cc1cc2c(=O)c3ccccc3oc2c(C(=O)O)c1C | -1.9
8 | COc1cccc(C2c3cc4c(cc3OC(N3CCCCC3)C2C)OCO4)c1OC (stereo not given) | 63
9 | Oc1ccc(N=Cc2ccc(C=Nc3ccc(O)cc3)cc2)cc1 | -13.4
10 | CC(C)=Nn1cnc2nccnc2c1=O | -13.3
11 | CCOc1cccc(/C=N/N=C2\C(=O)Nc3c(Cl)cc(Cl)cc32)c1O | 34.1
12 | CC(C)c1cc(C(C)C)c(Cc2c(C(C)C)cc(C(C)C)cc2C(C)C)c(C(C)C)c1 | -2
13 | O=C(O)Cc1cc(CC(=O)O)cc(CC(=O)O)c1 | 1.6
14 | O=c1oc2ccc(Cl)cc2n1CN1CCOCC1 | -34.2
15 | CCOC(=O)C(C(=O)OCC)C(NC(=O)Nc1cc(C(F)(F)F)ccc1OC)(C(F)(F)F)C(F)(F)F | 21.6
16 | N#C/C(=C\NC(=S)Nc1ccc(S(=O)(=O)Nc2nccs2)cc1)C(=O)c1ccc2ccccc2c1 | -8
17 | CC1=NN(C(=O)CC(=O)Nc2cccc(Cl)c2)C(=O)C1N=Nc1ccc(C(=O)O)cc1 (stereo not given) | -3.2
18 | COC1CCC2(C)C3CCC4C(=CCC5C(C)(C)C(=O)CCC45C)CC3(C)CCC2C1(C)C (stereo not given) | -2.2
19 | O=[N+]([O-])c1ccc(C2=NCC=CCO2)cc1 | 4.5
20 | CC1(C)CC(=O)C2=C(C1)NC(=S)C(C#N)C2c1ccccc1 (stereo not given) | 21.1

Row | SMILES | growth inhibition [%]
21 | O=c1[nH]ncc2ccc([N+](=O)[O-])cc12 | -2.3
22 | CC(Sc1ccc([N+](=O)[O-])cn1)C(=O)O (stereo not given) | -25.9
23 | OC(c1ccccc1)C1CC2C=CC1C2 (stereo not given) | -2.05
24 | CC(=O)CCC(=O)CC(=O)CCC(=O)Nc1cc(Cl)ccc1Cl | 2.5
25 | Cc1cc(Cl)ccc1NC(=O)C1C(=O)N(c2ccc(Cl)cc2C)C(=O)/C1=N\NC(N)=O (stereo not given) | -6.45
26 | CCCCCCCCCCCCCCCCS(=O)(=O)N/N=C(/c1ccc(OC)c(OC)c1)N1CCCCC1 | -18.1
27 | Nc1cccc2c([N+](=O)[O-])cccc12 | 17
28 | COC1/C=C/OC2(C)Oc3c(C)c(O)c4c(O)c(c(C5SCCS5)c(O)c4c3C2=O)NC(=O)/C(C)=C\C=C\C(C)C(O)C(C)C(O)C(C)C(O)C1C (stereo not given) | 0
29 | c1ccc2c(c1)Cc1c(-c3ccncc3)n[nH]c1-2 | 19.3
30 | CN(C)CCCOCCn1c2c(c3ccccc31)CCCC2 | 15.8
31 | CCOCCC(=O)OCCC(C)OC (stereo not given) | -58.1
32 | CC(C)CCCCCCCCCCCCC(=O)NCC(=O)NC1C(C)OC(Nc2ncnc3c2ncn3C)C(O)C1O (stereo not given) | 4.05
33 | COc1cc(C2C3=C(COC3=O)OC(C)(C)Oc3cc4c(cc32)OCO4)cc(OC)c1OC (stereo not given) | -8.8
34 | Nc1c(Br)cc2c(c1Br)C(=O)c1ccccc1-2 | 15.2
35 | Oc1ccc(Cl)cc1-c1cc(-c2ccccc2)nc(=S)[nH]1 | -1.3
36 | CC(=O)OCC1OC(OC(C)=O)C(NC(=O)C[NH-])C(OC(C)=O)C1OC(C)=O.CC(=O)OCC1OC(OC(C)=O)C(NC(=O)C[NH-])C(OC(C)=O)C1OC(C)=O.[Cl][Pt+2][Cl] (stereo not given) | 1.7
37 | Cn1c(=O)c2[nH]c(CC3=CCCCC3)nc2n(C)c1=O | 4.4
38 | O=C1OCCOCCOCCOCCOCCOCCOC(=O)c2cccc1n2 | -0.35
39 | Cc1cc(C)c(C(=O)c2ccccc2C)c(C)c1 | 11.3
40 | Cc1ccc(S(=O)(=O)OCCOc2ccc(C(C)(C)CC(C)(C)C)cc2)cc1 | -1.65

Experiment: NCI Yeast Anticancer Drug Screen. Data for the mlh1 rad18 strain (AID 175)
Details: S. cerevisiae mlh1 rad18 strain growth inhibition; at 50.0 µM; active compounds read high
In short: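 Compound-treated yeast growth, normalised to vehicle controls. Strain bears defined DNA repair mutations.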

Row | SMILES | growth inhibition
41 | Clc1ccc(C2N3CCCCC3[C@@H]3c4[nH]c5ccccc5c4CCN23)cc1 (stereo not given in full) | -8.5%
42 | O=C(Nc1nccs1)c1cc(C2=CC=CC([N+](=O)[O-])C=C2)nc(=S)[nH]1 (stereo not given) | -7.6%
43 | C=CCOC(=O)C1CCCCC1C(=O)OCC=C (stereo not given) | 1.9%
44 | C1=Nc2ccccc2/C1=C/c1ccc2c(c1)OCO2 | 8.5%
45 | CCn1c(=O)c(C(=O)O)c(Cl)c2cc3c(cc21)OCO3 | 38.2%
46 | Cn1c(=O)c2c(nc(Br)n2CC(=O)CF)n(C)c1=O | 20.4%
47 | Cc1cc2c(=O)c3ccccc3oc2c(C(=O)O)c1C | -4.15%
48 | COc1cccc(C2c3cc4c(cc3OC(N3CCCCC3)C2C)OCO4)c1OC (stereo not given) | 61.8%
49 | Oc1ccc(N=Cc2ccc(C=Nc3ccc(O)cc3)cc2)cc1 | -16.4%
50 | CC(C)=Nn1cnc2nccnc2c1=O | -1.6%
51 | CCOc1cccc(/C=N/N=C2\C(=O)Nc3c(Cl)cc(Cl)cc32)c1O | 83.2% (active)
52 | CC(C)c1cc(C(C)C)c(Cc2c(C(C)C)cc(C(C)C)cc2C(C)C)c(C(C)C)c1 | 20.3%
53 | O=C(O)Cc1cc(CC(=O)O)cc(CC(=O)O)c1 | -17.9%
54 | O=c1oc2ccc(Cl)cc2n1CN1CCOCC1 | 5.55%
55 | CCOC(=O)C(C(=O)OCC)C(NC(=O)Nc1cc(C(F)(F)F)ccc1OC)(C(F)(F)F)C(F)(F)F | 24.8%
56 | N#C/C(=C\NC(=S)Nc1ccc(S(=O)(=O)Nc2nccs2)cc1)C(=O)c1ccc2ccccc2c1 | 16.4%
57 | CC1=NN(C(=O)CC(=O)Nc2cccc(Cl)c2)C(=O)C1N=Nc1ccc(C(=O)O)cc1 (stereo not given) | 6.55%
58 | COC1CCC2(C)C3CCC4C(=CCC5C(C)(C)C(=O)CCC45C)CC3(C)CCC2C1(C)C (stereo not given) | -12.1%
59 | O=[N+]([O-])c1ccc(C2=NCC=CCO2)cc1 | 12.8%
60 | CC1(C)CC(=O)C2=C(C1)NC(=S)C(C#N)C2c1ccccc1 (stereo not given) | 30.2%

Row | SMILES | growth inhibition
61 | O=c1[nH]ncc2ccc([N+](=O)[O-])cc12 | -6.8%
62 | CC(Sc1ccc([N+](=O)[O-])cn1)C(=O)O (stereo not given) | 30.9%
63 | OC(c1ccccc1)C1CC2C=CC1C2 (stereo not given) | 2.6%
64 | CC(=O)CCC(=O)CC(=O)CCC(=O)Nc1cc(Cl)ccc1Cl | 6.2%
65 | Cc1cc(Cl)ccc1NC(=O)C1C(=O)N(c2ccc(Cl)cc2C)C(=O)/C1=N\NC(N)=O (stereo not given) | 5.7%
66 | CCCCCCCCCCCCCCCCS(=O)(=O)N/N=C(/c1ccc(OC)c(OC)c1)N1CCCCC1 | -7%
67 | Nc1cccc2c([N+](=O)[O-])cccc12 | 60.2%
68 | COC1/C=C/OC2(C)Oc3c(C)c(O)c4c(O)c(c(C5SCCS5)c(O)c4c3C2=O)NC(=O)/C(C)=C\C=C\C(C)C(O)C(C)C(O)C(C)C(O)C1C (stereo not given) | 36.9%
69 | c1ccc2c(c1)Cc1c(-c3ccncc3)n[nH]c1-2 | 60.1%
70 | CN(C)CCCOCCn1c2c(c3ccccc31)CCCC2 | -89.5%
71 | CCOCCC(=O)OCCC(C)OC (stereo not given) | -37.2%
72 | CC(C)CCCCCCCCCCCCC(=O)NCC(=O)NC1C(C)OC(Nc2ncnc3c2ncn3C)C(O)C1O (stereo not given) | 11.4%
73 | COc1cc(C2C3=C(COC3=O)OC(C)(C)Oc3cc4c(cc32)OCO4)cc(OC)c1OC (stereo not given) | 22%
74 | Nc1c(Br)cc2c(c1Br)C(=O)c1ccccc1-2 | -0.05%
75 | Oc1ccc(Cl)cc1-c1cc(-c2ccccc2)nc(=S)[nH]1 | -3.6%
76 | CC(=O)OCC1OC(OC(C)=O)C(NC(=O)C[NH-])C(OC(C)=O)C1OC(C)=O.CC(=O)OCC1OC(OC(C)=O)C(NC(=O)C[NH-])C(OC(C)=O)C1OC(C)=O.[Cl][Pt+2][Cl] (stereo not given) | 21.9%
77 | Cn1c(=O)c2[nH]c(CC3=CCCCC3)nc2n(C)c1=O | 21.6%
78 | O=C1OCCOCCOCCOCCOCCOCCOC(=O)c2cccc1n2 | 9.6%
79 | Cc1cc(C)c(C(=O)c2ccccc2C)c(C)c1 | 15.7%
80 | Cc1ccc(S(=O)(=O)OCCOc2ccc(C(C)(C)CC(C)(C)C)cc2)cc1 | 8.8%
